Screen size: about 5,500 compounds; about 2,000 (36%) were called active. Not shown: some 18% with an inconclusive outcome. This is one part of the list. Values without a mark were called inactive. Cut-off read from the data, not from the text of the source: active = normalized growth mostly below about 0.91 (no sharp cut-off); inconclusive = no clear call, values can overlap the other calls; inactive = mostly above about 0.92.
Experiment: chemical genetic growth profiling, strain panel (AID 1159580);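 note: tested at 20 µM; growth read once vehicle control cultures reached saturation at 30 °C; 1 = growth at the plate median or of vehicle wells; lower values mean less growth of the strain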
Conditions: growth OD

Question: Which results are given for O=C(OCc1ccccc1)c1ccccc1?
Answer: normalized growth (S. cerevisiae deletion strains, locus YKL009W, strain mrt4, stronger effect = lower value): 0.934; normalized growth (S. cerevisiae deletion strains, locus YKL068W, stronger effect = lower value): 0.961; normalized growth (S. cerevisiae deletion strains, locus YKL085W, strain MDH1 (second series), stronger effect = lower value): 0.957; normalized growth (S. cerevisiae deletion strains, locus YKL085W, strain MDH1, stronger effect = lower value): 0.957; normalized growth (S. cerevisiae deletion strains, locus YKL160W, strain elf1, stronger effect = lower value): 0.951; normalized growth (S. cerevisiae deletion strains, locus YKL190W, strain CNB1, stronger effect = lower value): 1; normalized growth (S. cerevisiae deletion strains, locus YKR001C, strain vps1, stronger effect = lower value): 0.789 (active); normalized growth (S. cerevisiae deletion strains, locus YKR026C, strain gcn3, stronger effect = lower value): 0.954; normalized growth (S. cerevisiae deletion strains, locus YKR091W, strain srl3, stronger effect = lower value): 0.952; normalized growth (S. cerevisiae deletion strains, locus YLL001W, strain dnm1, stronger effect = lower value): 0.945; normalized growth (S. cerevisiae deletion strains, locus YLL026W, stronger effect = lower value): 0.953; normalized growth (S. cerevisiae deletion strains, locus YLL041C, strain sdh2, stronger effect = lower value): 0.965; normalized growth (S. cerevisiae deletion strains, locus YLR027C, strain aat2, stronger effect = lower value): 0.954; normalized growth (S. cerevisiae deletion strains, locus YLR039C, strain RIC1, stronger effect = lower value): 0.83; normalized growth (S. cerevisiae deletion strains, locus YLR058C, strain SHM2, stronger effect = lower value): 0.987; normalized growth (S. cerevisiae deletion strains, locus YLR102C, strain apc9, stronger effect = lower value): 0.969; normalized growth (S. cerevisiae deletion strains, locus YLR113W, strain HOG1, stronger effect = lower value): 0.783 (active); normalized growth (S. cerevisiae deletion strains, locus YLR221C, strain rsa3, stronger effect = lower value): 0.925; normalized growth (S. cerevisiae deletion strains, locus YLR258W, strain gsy2, stronger effect = lower value): 0.956; normalized growth (S. cerevisiae deletion strains, locus YLR262C, strain YPT6 (second series), stronger effect = lower value): 0.739 (active); normalized growth (S. cerevisiae deletion strains, locus YLR262C, strain YPT6, stronger effect = lower value): 0.839; normalized growth (S. cerevisiae deletion strains, locus YLR268W, strain sec22, stronger effect = lower value): 0.941; normalized growth (S. cerevisiae deletion strains, locus YLR320W, strain mms22, stronger effect = lower value): 0.835 (active); normalized growth (S. cerevisiae deletion strains, locus YLR330W, strain CHS5, stronger effect = lower value): 0.982; normalized growth (S. cerevisiae deletion strains, locus YLR342W, strain FKS1 (second series), stronger effect = lower value): 0.906; normalized growth (S. cerevisiae deletion strains, locus YLR342W, strain FKS1, stronger effect = lower value): 0.944; normalized growth (S. cerevisiae deletion strains, locus YLR357W, strain rsc2, stronger effect = lower value): 1.05; normalized growth (S. cerevisiae deletion strains, locus YLR370C, strain arc18, stronger effect = lower value): 0.969; normalized growth (S. cerevisiae deletion strains, locus YLR371W, strain rom2, stronger effect = lower value): 0.966; normalized growth (S. cerevisiae deletion strains, locus YLR384C, strain iki3, stronger effect = lower value): 0.974; normalized growth (S. cerevisiae deletion strains, locus YLR418C, strain cdc73, stronger effect = lower value): 0.885; normalized growth (S. cerevisiae deletion strains, locus YML016C, strain PPZ1, stronger effect = lower value): 0.991; normalized growth (S. cerevisiae deletion strains, locus YML032C, strain rad52, stronger effect = lower value): 0.948; normalized growth (S. cerevisiae deletion strains, locus YML120C, strain ndi1, stronger effect = lower value): 0.939; normalized growth (S. cerevisiae deletion strains, locus YML124C, strain tub3, stronger effect = lower value): 0.969; normalized growth (S. cerevisiae deletion strains, locus YMR058W, strain fet3, stronger effect = lower value): 0.952; normalized growth (S. cerevisiae deletion strains, locus YMR078C, strain ctf18, stronger effect = lower value): 0.957; normalized growth (S. cerevisiae deletion strains, locus YMR125W, strain sto1, stronger effect = lower value): 0.966; normalized growth (S. cerevisiae deletion strains, locus YMR129W, stronger effect = lower value): 0.967; normalized growth (S. cerevisiae deletion strains, locus YMR205C, strain PFK2, stronger effect = lower value): 0.899; normalized growth (S. cerevisiae deletion strains, locus YMR223W, strain ubp8, stronger effect = lower value): 0.925; normalized growth (S. cerevisiae deletion strains, locus YMR231W, strain pep5, stronger effect = lower value): 0.984; normalized growth (S. cerevisiae deletion strains, locus YMR263W, strain SAP30, stronger effect = lower value): 0.981; normalized growth (S. cerevisiae deletion strains, locus YMR307W, strain GAS1, stronger effect = lower value): 1.06; normalized growth (S. cerevisiae deletion strains, locus YNL067W, strain RPL9B, stronger effect = lower value): 0.954; normalized growth (S. cerevisiae deletion strains, locus YNL071W, strain lat1, stronger effect = lower value): 0.889 (active); normalized growth (S. cerevisiae deletion strains, locus YNL128W, strain TEP1, stronger effect = lower value): 0.989; normalized growth (S. cerevisiae deletion strains, locus YNL183C, strain NPR1, stronger effect = lower value): 0.868; normalized growth (S. cerevisiae deletion strains, locus YNL209W, strain ssb2, stronger effect = lower value): 0.968; normalized growth (S. cerevisiae deletion strains, locus YNL233W, strain BNI4, stronger effect = lower value): 0.931; normalized growth (S. cerevisiae deletion strains, locus YNL248C, strain rpa49, stronger effect = lower value): 0.905; normalized growth (S. cerevisiae deletion strains, locus YNL250W, strain rad50, stronger effect = lower value): 0.987; normalized growth (S. cerevisiae deletion strains, locus YNL271C, strain bni1, stronger effect = lower value): 0.95; normalized growth (S. cerevisiae deletion strains, locus YNL298W, strain CLA4, stronger effect = lower value): 0.954; normalized growth (S. cerevisiae deletion strains, locus YNL307C, strain MCK1, stronger effect = lower value): 0.798 (active); normalized growth (S. cerevisiae deletion strains, locus YNL322C, strain KRE1 (second series), stronger effect = lower value): 0.973; normalized growth (S. cerevisiae deletion strains, locus YNL322C, strain KRE1, stronger effect = lower value): 0.989; normalized growth (S. cerevisiae deletion strains, locus YNR049C, strain mso1, stronger effect = lower value): 0.954; normalized growth (S. cerevisiae deletion strains, locus YNR052C, strain pop2, stronger effect = lower value): 1; normalized growth (S. cerevisiae deletion strains, locus YOL006C, strain TOP1, stronger effect = lower value): 0.725; normalized growth (S. cerevisiae deletion strains, locus YOL012C, strain htz1): 1.34; normalized growth (S. cerevisiae deletion strains, locus YOL147C, strain pex11, stronger effect = lower value): 0.974; normalized growth (S. cerevisiae deletion strains, locus YOR001W, strain rrp6, stronger effect = lower value): 0.916; normalized growth (S. cerevisiae deletion strains, locus YOR061W, strain CKA2, stronger effect = lower value): 0.988; normalized growth (S. cerevisiae deletion strains, locus YOR069W, strain VPS5, stronger effect = lower value): 0.991; normalized growth (S. cerevisiae deletion strains, locus YOR070C, strain gyp1, stronger effect = lower value): 0.965; normalized growth (S. cerevisiae deletion strains, locus YOR080W, strain dia2, stronger effect = lower value): 0.985; normalized growth (S. cerevisiae deletion strains, locus YOR083W, strain WHI5, stronger effect = lower value): 0.97; normalized growth (S. cerevisiae deletion strains, locus YOR106W, strain vam3, stronger effect = lower value): 0.859 (active); normalized growth (S. cerevisiae deletion strains, locus YOR136W, strain idh2, stronger effect = lower value): 0.987; normalized growth (S. cerevisiae deletion strains, locus YOR144C, strain elg1, stronger effect = lower value): 0.974; normalized growth (S. cerevisiae deletion strains, locus YOR184W, strain ser1, stronger effect = lower value): 0.655 (active); normalized growth (S. cerevisiae deletion strains, locus YOR231W, strain MKK1, stronger effect = lower value): 0.86 (active); normalized growth (S. cerevisiae deletion strains, locus YOR265W, strain rbl2, stronger effect = lower value): 0.957; normalized growth (S. cerevisiae deletion strains, locus YOR270C, strain vph1, stronger effect = lower value): 0.927; normalized growth (S. cerevisiae deletion strains, locus YOR290C, strain snf2, stronger effect = lower value): 0.941; normalized growth (S. cerevisiae deletion strains, locus YOR316C, strain cot1, stronger effect = lower value): 0.974; normalized growth (S. cerevisiae deletion strains, locus YPL051W, strain arl3, stronger effect = lower value): 0.96; normalized growth (S. cerevisiae deletion strains, locus YPL078C, strain atp4, stronger effect = lower value): 0.933; normalized growth (S. cerevisiae deletion strains, locus YPL106C, strain sse1, stronger effect = lower value): 1; normalized growth (S. cerevisiae deletion strains, locus YPL240C, strain hsp82, stronger effect = lower value): 0.958; normalized growth (S. cerevisiae deletion strains, locus YPL241C, strain CIN2, stronger effect = lower value): 0.99; normalized growth (S. cerevisiae deletion strains, locus YPL256C, strain CLN2, stronger effect = lower value): 0.832; normalized growth (S. cerevisiae deletion strains, locus YPR119W, strain clb2, stronger effect = lower value): 0.975; normalized growth (S. cerevisiae deletion strains, locus YPR141C, strain kar3, stronger effect = lower value): 0.949; normalized growth (S. cerevisiae deletion strains, locus YPR163C, strain tif3, stronger effect = lower value): 0.975; normalized growth (S. cerevisiae deletion strains, locus YPR167C, strain met16, stronger effect = lower value): 0.96; normalized growth (S. cerevisiae deletion strains, strain wtn01, stronger effect = lower value): 0.928; normalized growth (S. cerevisiae strains, strain wild type, stronger effect = lower value): 0.984
